In PubChem BioAssay one finds growth inhibition, inhibition and outcome data, which are given here for 20 molecules.

One may read the inhibition as the change of the read-out against control, counted positive when it falls.

Assay [1] can be described thus: antimalarial activity against Dd2 strain (AID 2302;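 active = growth inhibition above 50% at the single 2 µM test dose, taken to imply half-maximal potency below 2 µM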;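 note: 0% = DMSO untreated growth and 100% = chloroquine plus artemisinin killed control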). The note with it: P. falciparum Dd2 in RBCs, LDH growth readout, 72 h; at 2 µM; hits give high values.
Assay [2] can be described thus: HepG2 cytotoxicity, primary screen, cytotoxicity control for P. falciparum antimalarial project, cell-based, ATP luminescence (AID 2303;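 active = inhibition above 50%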;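 note: 0% = DMSO wells and 100% = digitonin-killed cells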). The note with it: HepG2 viability, 24-48 h, at 10 µM, hits give high values.
Assay [3] addresses L-lactate dehydrogenase (Plasmodium falciparum (isolate CDC / Honduras)) (UniProt Q27743). Kind of assay: PfLDH activity inhibition – cell lysate, 3D7 strain, counter-screen for P. falciparum growth inhibition project (AID 2304).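 Note: 0% = vehicle and 100% = reference inhibitor.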 The note with it: P. falciparum 3D7 crude extract, LDH APAD/NBT absorbance; at 2 µM; hits give high values. In general terms: A counterscreen serves to expose hits that act by an unwanted route or on another target.

A short description of assay [4]: inhibition of 3D7 malaria parasite growth – strain 3D7 (AID 2306).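 Note: 0% = DMSO wells and 100% = chloroquine plus artemisinin control wells.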 The note with it: P. falciparum 3D7 erythrocytic growth, LDH absorbance, 72 h; at 2 µM; hits give high values.
For assay [5], the target named is Calcium-dependent protein kinase 1 (Plasmodium falciparum (isolate 3D7)) (UniProt P62344). Kind of assay: PfCDPK1 kinase inhibitors, biochemical, TCAMS library (AID 1159585; cut-off not given, nearly all actives have IC50 up to about 0.98 µM;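 note: inhibitors leave more ATP so luminescence rises with inhibition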). Conditions: recombinant PfCDPK1, Kinase-Glo ATP depletion luminescence. Background: Kinase-Glo reads ATP consumption through a luciferase reaction.
Assay [6] concerns the target Plasmodium falciparum protein kinase 6 (PK6, PF3D7_1337100) (UniProt Q8IDW1). Kind of assay: PfPK6 kinase inhibitors, biochemical, TCAMS library (AID 1159586). Conditions: recombinant PfPK6, Kinase-Glo ATP depletion luminescence.
Assay [7] concerns the target Protein kinase 7 (PK7), Plasmodium falciparum 3D7 (PF3D7_0213400) (UniProt Q7YTF7). Kind of assay: inhibition of Plasmodium PK7 catalytic activity – biochemical, TCAMS antimalarial set, Kinase-Glo luminescence (AID 1159587). The note with it: recombinant PfPK7, Kinase-Glo ATP depletion luminescence.
Assay [8] deals with Calcium-dependent protein kinase 4 (Plasmodium falciparum (isolate 3D7)) (UniProt Q8IBS5). Kind of assay: PfCDPK4 kinase inhibitors, biochemical, TCAMS library (AID 1159588; cut-off not given, nearly all actives have IC50 up to about 0.91 µM). The note with it: recombinant PfCDPK4, Kinase-Glo ATP depletion luminescence.

Values without a mark were called inactive. For some of these results: Measured potencies and affinities stand elsewhere. Active and inactive are the calls of the source. Unless noted, the rule behind the calls is not given here.

Plasmodium falciparum protein kinase 6 (PK6, PF3D7_1337100), sequence (Q8IDW1 1-305): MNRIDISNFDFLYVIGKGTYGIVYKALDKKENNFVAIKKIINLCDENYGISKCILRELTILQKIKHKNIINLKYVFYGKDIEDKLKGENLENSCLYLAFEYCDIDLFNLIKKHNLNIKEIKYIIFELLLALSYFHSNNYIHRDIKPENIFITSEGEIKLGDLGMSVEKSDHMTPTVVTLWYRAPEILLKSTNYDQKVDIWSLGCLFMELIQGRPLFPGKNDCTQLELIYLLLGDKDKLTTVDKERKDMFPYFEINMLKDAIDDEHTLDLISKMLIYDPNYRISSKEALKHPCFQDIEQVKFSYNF
L-lactate dehydrogenase (Plasmodium falciparum (isolate CDC / Honduras)), sequence (Q27743 whole entry, looked up): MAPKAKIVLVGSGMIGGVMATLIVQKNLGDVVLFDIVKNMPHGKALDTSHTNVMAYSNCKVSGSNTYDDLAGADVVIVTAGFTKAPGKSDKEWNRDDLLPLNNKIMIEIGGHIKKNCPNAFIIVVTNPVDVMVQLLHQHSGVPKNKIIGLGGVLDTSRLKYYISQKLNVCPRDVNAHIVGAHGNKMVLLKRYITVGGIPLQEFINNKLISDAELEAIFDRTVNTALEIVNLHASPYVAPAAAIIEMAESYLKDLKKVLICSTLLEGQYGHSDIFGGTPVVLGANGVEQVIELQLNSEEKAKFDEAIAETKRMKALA
Calcium-dependent protein kinase 1 (Plasmodium falciparum (isolate 3D7)), sequence (P62344 whole entry, looked up): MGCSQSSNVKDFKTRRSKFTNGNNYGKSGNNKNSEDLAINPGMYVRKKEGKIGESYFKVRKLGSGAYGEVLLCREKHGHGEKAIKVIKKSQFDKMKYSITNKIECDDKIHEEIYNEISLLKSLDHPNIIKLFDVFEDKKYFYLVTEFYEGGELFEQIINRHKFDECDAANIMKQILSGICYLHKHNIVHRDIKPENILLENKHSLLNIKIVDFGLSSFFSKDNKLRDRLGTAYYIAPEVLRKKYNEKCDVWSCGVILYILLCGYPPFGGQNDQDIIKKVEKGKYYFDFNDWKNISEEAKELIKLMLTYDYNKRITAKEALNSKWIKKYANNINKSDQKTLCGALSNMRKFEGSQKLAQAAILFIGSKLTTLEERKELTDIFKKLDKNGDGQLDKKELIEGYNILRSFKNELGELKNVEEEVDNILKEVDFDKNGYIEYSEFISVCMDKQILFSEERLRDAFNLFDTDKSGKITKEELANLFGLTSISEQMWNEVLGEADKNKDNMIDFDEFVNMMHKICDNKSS
Calcium-dependent protein kinase 4 (Plasmodium falciparum (isolate 3D7)), sequence (Q8IBS5 whole entry, looked up): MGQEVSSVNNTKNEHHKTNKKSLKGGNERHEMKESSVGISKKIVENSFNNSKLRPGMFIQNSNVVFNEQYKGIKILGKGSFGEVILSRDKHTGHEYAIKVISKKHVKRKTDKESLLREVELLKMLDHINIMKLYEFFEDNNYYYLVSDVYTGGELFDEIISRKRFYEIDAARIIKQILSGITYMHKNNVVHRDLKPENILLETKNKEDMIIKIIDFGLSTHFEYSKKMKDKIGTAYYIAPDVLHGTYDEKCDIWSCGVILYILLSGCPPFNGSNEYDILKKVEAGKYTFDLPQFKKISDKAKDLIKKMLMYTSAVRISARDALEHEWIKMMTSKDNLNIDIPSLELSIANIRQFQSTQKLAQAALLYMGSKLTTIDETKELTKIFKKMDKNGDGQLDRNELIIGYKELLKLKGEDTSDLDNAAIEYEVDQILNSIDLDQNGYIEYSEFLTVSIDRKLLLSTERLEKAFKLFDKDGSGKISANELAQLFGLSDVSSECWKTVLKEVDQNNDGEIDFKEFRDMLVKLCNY
Protein kinase 7 (PK7), Plasmodium falciparum 3D7 (PF3D7_0213400), sequence (Q7YTF7 1-343): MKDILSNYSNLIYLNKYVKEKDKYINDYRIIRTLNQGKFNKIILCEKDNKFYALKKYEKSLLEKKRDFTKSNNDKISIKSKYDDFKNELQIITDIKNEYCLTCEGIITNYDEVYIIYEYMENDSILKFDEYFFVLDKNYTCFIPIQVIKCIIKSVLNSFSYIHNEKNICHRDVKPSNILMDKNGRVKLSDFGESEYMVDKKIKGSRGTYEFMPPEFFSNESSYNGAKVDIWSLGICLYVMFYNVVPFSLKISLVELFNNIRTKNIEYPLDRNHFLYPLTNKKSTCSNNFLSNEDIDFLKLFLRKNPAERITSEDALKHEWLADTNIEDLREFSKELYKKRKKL

Consider `COc1ccccc1C1CCN(C2CCC(NC(=O)/C=C/c3ccc(OC(F)(F)F)cc3)CC2)CC1` (stereo not given), for which the growth inhibition in assay [1] is 11%; in assay [4], 82% (active). In addition, the results for the inhibition in assay [2] and in assay [3] were 65% (active) and -3%, respectively. Also, the outcome in assay [5], in assay [6], in assay [7] and in assay [8] was inactive.
For the molecule `CC(=O)Nc1ccc(OCCCCN(Cc2ccccc2C(F)(F)F)c2ccc(C(F)(F)F)c(C#N)c2)c(Cl)c1`, the growth inhibition in assay [1] and in assay [4] was 96% (active) throughout. The inhibition was 14% in assay [2] and -1% in assay [3]. For the same molecule, the result in assay [5], in assay [6], in assay [7] and in assay [8] was inactive.
For `Cc1cc(Nc2ccncc2)n2nc(C)c(-c3ccc(Cl)cc3)c2n1`, the growth inhibition in assay [1] was 99% (active); in assay [4], 101% (active). Also, the inhibition was -9% in assay [2] and 2% in assay [3]. The result in assay [5], in assay [6], in assay [7] and in assay [8] was inactive.
`COc1cc(-c2cc(-c3ccc(S(C)(=O)=O)cc3)cnc2N)ccc1O`: the growth inhibition in assay [1] and in assay [4] was 97% (active) in each case. Further, the results for the inhibition in assay [2] and in assay [3] were 37% and -2%, respectively. Also, the result in assay [5], in assay [6], in assay [7] and in assay [8] was inactive.
With `COc1cc2nc(N3CCN(c4nc(N)c5cc(OC)c(OC)cc5n4)CC3)nc(N)c2cc1OC`, the results for the growth inhibition in assay [1] and in assay [4] were 99% (active) and 101% (active), respectively. In addition, the inhibition in assay [2] was 13%; in assay [3], -4%. For the same molecule, the outcome in assay [5], in assay [6], in assay [7] and in assay [8] was inactive.
On to `CC1(C)N=C(N)N=C(N)N1OCCOc1ccc(Cc2ccccc2)cc1`, for which the growth inhibition in assay [1] was 26%; in assay [4], 94% (active). Further, the inhibition in assay [2] was 62% (active); in assay [3] it was 3%. The outcome in assay [5], in assay [6], in assay [7] and in assay [8] was inactive.
As for `Cc1ccc(-n2c(C)nc3c(Nc4ccc(-c5ccncc5)cc4)ncnc32)c(C)c1`, the growth inhibition in assay [1] and in assay [4] was 99% (active) in each case. Also, the inhibition in assay [2] is 38%; in assay [3], -4%. The outcome in assay [5], in assay [6], in assay [7] and in assay [8] was inactive.
On to `O=C(N[C@H]1CCN(CCc2ccc(O[C@H]3CCNC3)c(Br)c2)C1)c1ccc(Cl)c(Cl)c1`, for which the growth inhibition is 0% in assay [1] and 100% (active) in assay [4]. Moreover, the inhibition in assay [2] is 28%; in assay [3] it was -4%. In addition, the result in assay [5], in assay [6], in assay [7] and in assay [8] was inactive.
Turning to `CO/C(=C\C=C\c1cc2cc(Cl)c(Cl)cc2[nH]1)C(=O)NC1CCN(CCCc2ccccc2)CC1`, the growth inhibition is 75% (active) in assay [1] and 93% (active) in assay [4]. Further, the inhibition is 59% (active) in assay [2] and 0% in assay [3]. The outcome in assay [5], in assay [6], in assay [7] and in assay [8] was inactive.
As for `Cc1ccc(Nc2ccnc3cc(-c4nccs4)ccc23)cc1C(O)c1ccccc1` (stereo not given), the growth inhibition in assay [1] is 83% (active); in assay [4], 85% (active). For the same molecule, the figures for the inhibition in assay [2] and in assay [3] were 23% and -8%, respectively. The outcome in assay [5], in assay [6], in assay [7] and in assay [8] was inactive.
Take `O=C(/C=C/c1ccc(Cl)c(Cl)c1)NCCCCCN1CCC(NC(=S)Nc2ccc(Cl)c(Cl)c2)CC1`: the growth inhibition in assay [1] was 65% (active); in assay [4] it was 99% (active). Further, the inhibition in assay [2] was 29%; in assay [3], 2%. In addition, the result in assay [5], in assay [6], in assay [7] and in assay [8] was inactive.
On to `Clc1ccc(OC2CCC(Cn3ccnc3)(c3ccc(Cl)cc3Cl)CC2)c(Cl)c1` (stereo not given), for which the values for the growth inhibition in assay [1] and in assay [4] were 86% (active) and 98% (active), respectively. For the same molecule, the inhibition was 4% in assay [2] and -4% in assay [3]. Besides, the result in assay [5], in assay [6], in assay [7] and in assay [8] was inactive.
Regarding `CC(Cc1ccc(NC(=O)COc2ccc(CC(C)NCCc3cccc(Cl)c3)cc2)cc1)NCCc1cccc(Cl)c1` (stereo not given), the growth inhibition in assay [1] was 98% (active); in assay [4], 105% (active). In addition, the inhibition in assay [2] is 100% (active); in assay [3], 4%. Besides, the result in assay [5], in assay [6], in assay [7] and in assay [8] was inactive.
As for `CC(=O)Nc1cc(C(=O)Nc2cccc(-c3cccc(-c4nc5c(C)cccc5[nH]4)c3)c2)ccc1C`, the growth inhibition was 62% (active) in assay [1] and 100% (active) in assay [4]. The inhibition is 25% in assay [2] and 1% in assay [3]. Further, the result in assay [5], in assay [6], in assay [7] and in assay [8] was inactive.
On to `Cc1cc(NN=Cc2ccccc2[N+](=O)[O-])c2ccc(F)cc2n1`, for which the growth inhibition in assay [1] was 100% (active); in assay [4], 101% (active). Moreover, the values for the inhibition in assay [2] and in assay [3] were 32% and -4%, respectively. In addition, the result in assay [5], in assay [6], in assay [7] and in assay [8] was inactive.
As for `COc1ccc(C=C2SC(=N)N(c3ccccc3OC)C2=O)cc1`, the growth inhibition in assay [1] was 95% (active); in assay [4], 97% (active). Besides, the inhibition was 47% in assay [2] and 3% in assay [3]. Besides, the result in assay [5], in assay [6], in assay [7] and in assay [8] was inactive.
As for `Cc1cnc(NCC2CCCCC2)nc1N[C@@H](CC(C)C)C(=O)Nc1ccccc1`, the growth inhibition in assay [1] was 55% (active); in assay [4] it was 96% (active). In addition, the figures for the inhibition in assay [2] and in assay [3] were 12% and -2%, respectively. The outcome in assay [5], in assay [6], in assay [7] and in assay [8] was inactive.
Turning to `Cc1cnc(Nc2ccccc2)nc1NCCC(=O)Nc1ccccc1`, the values for the growth inhibition in assay [1] and in assay [4] were 7% and 89% (active), respectively. Also, the inhibition was 10% in assay [2] and 3% in assay [3]. In addition, the result in assay [5], in assay [6], in assay [7] and in assay [8] was inactive.
Regarding `CC(CN1CCN(CC(c2ccc(F)cc2)N2CCN(C)CC2)CC1)C(=O)c1ccc(O)cc1` (stereo not given), the figures for the growth inhibition in assay [1] and in assay [4] were 10% and 97% (active), respectively. For the same molecule, the values for the inhibition in assay [2] and in assay [3] were -2% and -5%, respectively. Also, the result in assay [5], in assay [6], in assay [7] and in assay [8] was inactive.
For `Cc1ccc2[nH]c3c(NCCCN4CCOCC4)ncnc3c2c1`, the figures for the growth inhibition in assay [1] and in assay [4] were 9% and 101% (active), respectively. In addition, the figures for the inhibition in assay [2] and in assay [3] were -1% and -3%, respectively. Also, the result in assay [5], in assay [6], in assay [7] and in assay [8] was inactive.
